# Luc counter: Counterscreen for Luciferase (Kinase-Glo TM) Inhibition. Luciferin 4-monooxygenase (Photuris pensylvanica), Q27757. actives 0.28% (n = 200,000). Potency, µM (top dose mostly 38.3 µM), without a hit: top-dose activity change, negative = inhibition, hits mostly inhibitors. Kinase-Glo luciferase, ATP luminescence, 8 min; note: % is set by controls: 0 for no effect and ±100 for the full control effect; nearly all actives have a fitted effect of over 60% in size
#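 Luminescence was the read-out, taken after 8-minute incubation at ambient temperature. Luciferase turned over luciferin with 10 uM ATP in imidazole pH 7.2 buffer containing KCl, MgCl2, Tween 20 and BSA.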
# NPC1 prom act: qHTS Assay for NPC1 Promoter Activators; Huh7 NPC1 promoter luciferase reporter, 24 h; Potency, µM (doses to about 9.22 µM), for the others: top-dose activation, usual class: activators; actives 2.4% (n = 320,000); AID 485313, 2010; note: % of control where 0% means no effect; nearly all actives have a fitted effect of over 60% in size
#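 Luminescence from an NPC1 promoter-driven luciferase reporter in stably transfected Huh7 cells was measured after 24 h compound treatment at 37 °C, followed by 10 min ambient incubation with luciferase detection reagent.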
# SMN2 splice up: qHTS Assay for Enhancers of SMN2 Splice Variant Expression | actives 2.8% (n = 210,000) | Potency, µM (doses to about 46.1 µM), without a hit: at the top dose activity change, positive = activation, hits mostly activators | HEK293 SMN2-luciferase splicing reporter, luminescence, 30-36 h | AID 1458, 2008; note: % of control where 0% means no effect; nearly all actives have a fitted effect of over 55% in size
#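 HEK293 cells carry an SMN2 […]–luciferase reporter in which exon 7 inclusion puts luciferase in frame. Cells were plated 10-12 h before compound addition, then incubated 30-36 h at 37C. ONE-Glo luminescence was read; sodium butyrate at 4.5 mM final served as control.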
# FLuc counter: qHTS profiling assay for firefly luciferase inhibitor/activator using purifed enzyme and Km concentrations of substrates (counterscreen for miR-21 project) | Luciferin 4-monooxygenase (Photinus pyralis), P08659 | purified FLuc, Km substrates, luminescence inhibition | Potency, µM (top dose mostly 57.5 µM), for the others: at the highest dose activity change, negative = inhibition, actives largely listed as inhibitors | actives 6.9% (n = 360,000);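 note: plate controls were vehicle for no effect and reference inhibitor for full effect; nearly all actives have a fitted effect of over 55% in size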
# Target sequence (P08659 whole entry, looked up): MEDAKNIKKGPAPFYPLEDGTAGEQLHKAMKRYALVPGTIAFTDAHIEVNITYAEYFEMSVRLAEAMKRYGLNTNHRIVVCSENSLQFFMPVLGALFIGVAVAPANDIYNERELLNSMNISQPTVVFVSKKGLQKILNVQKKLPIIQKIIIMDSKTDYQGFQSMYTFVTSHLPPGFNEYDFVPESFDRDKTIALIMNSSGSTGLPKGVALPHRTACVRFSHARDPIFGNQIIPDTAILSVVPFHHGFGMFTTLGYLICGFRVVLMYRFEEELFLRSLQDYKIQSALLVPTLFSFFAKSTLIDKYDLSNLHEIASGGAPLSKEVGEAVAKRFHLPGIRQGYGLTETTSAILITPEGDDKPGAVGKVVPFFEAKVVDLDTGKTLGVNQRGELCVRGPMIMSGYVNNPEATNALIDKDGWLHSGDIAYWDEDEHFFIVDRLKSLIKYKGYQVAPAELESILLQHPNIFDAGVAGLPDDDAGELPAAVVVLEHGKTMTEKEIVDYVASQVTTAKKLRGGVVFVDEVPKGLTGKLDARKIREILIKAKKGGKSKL
#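 Purified P. pyralis luciferase (10nM final) with 10uM D-luciferin and 10uM ATP (Km levels) in 50mM Tris acetate pH 7.5, 10mM Mg acetate, 0.01% Tween-20, 0.05% BSA; qHTS 6-point titration, ~60 µM downward; luminescence read.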
# Rab9 prom act: qHTS Assay for Rab9 Promoter Activators | Huh7 Rab9 promoter-luciferase reporter, luminescence, 24 h | Potency, µM (top dose mostly 9.22 µM), for the others: at the top dose activation, negative = inhibition, most hits filed as activators | actives 2.8% (n = 320,000) | AID 485297, 2010; note: % of control where 0% means no effect; nearly all actives have a fitted effect of over 60% in size
#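 Cells were plated at 1500 per well in reduced-serum medium with 10% FBS and left 2 h. Compound in DMSO was then added for 24 h at 37 °C. Reporter signal was read by luminescence after 10 min with luciferase detection reagent.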
# Starred values were filed as active, the others as inactive; ? = inconclusive; nt = no result shown; [ ] = dose if it differs, or a comment. Hits are enriched below; roughly 7.3% of the tested compounds scored in any of these assays. Calls come from the whole dose curve; as a rule, active = well fitted curve in the direction sought with a large enough effect; inconclusive = small, poorly fitted or top-dose-only effect, or another doubt; inactive = no such curve, though single readings can be large; an effect the other way counts as inactive or inconclusive. Potency is the fitted concentration of half-maximal effect.
SMILES,Luc counter,NPC1 prom act,SMN2 splice up,FLuc counter,Rab9 prom act
CCOc1ccc2nc(N3CCCC(C(=O)Nc4ccc(OC)cc4)C3)sc2c1 (stereo unspecified),nt,nt,21.8%,1.51µM*,nt
CSc1nc(C)cc(Oc2ccc(=O)[nH]n2)n1,-0.9%,-4.0%,0.9%,-2.8%,0.4%
Cc1cc(C)cc(NC(=O)C(=O)NCC2CCCO2)c1 (stereo unspecified),-5.3%,9.4%,12.3%,-13.4%,-14.0%
CN(Cc1ccco1)c1nc(-c2cccc(C#N)c2)nc2ccccc12,-1.1%,nt,-30.9%,nt,nt
CCOC(=O)C1C(=O)CC(C)(O)C(C(=O)OCC)C1c1ccc(C)s1 (stereo unspecified),4.5%,4.47µM*,21.5%,6.4%[2.3 µM],?
CCN1CCOC(=O)C1CC(=O)Nc1cc(C)ccc1OC (stereo unspecified),nt,nt,3.4%,-5.2%,nt
CC(C)C(=O)Nc1ccc(-c2csc(-c3ccccc3)n2)cc1,-3.7%,2.24µM*,?,?,?
N/C(=N\OC(=O)c1ccncc1)c1cccc([N+](=O)[O-])c1,nt,18.5%,nt,?,19.6%
CC1(C)CC(=O)C(C=Nc2ccc3c(c2)OCO3)=C(O)C1,-6.3%,0.0%,?,15.1µM*,17.7%
CN1CCN(C(=O)/C=C/c2ccc(Cl)cc2)CC1,nt,5.7%,nt,-9.8%,-6.3%
COc1cccc(CNC(=O)Cn2c(SCC(=O)Nc3ccc(F)cc3)nc3ccccc32)c1,nt,nt,nt,0.5%,nt
Cc1cccc(C)c1NC(=O)CCC(=O)N1Cc2ccccc2Oc2ncccc21,nt,nt,nt,-7.6%,nt
COCCNC(=O)C(=O)Nc1ccc(Br)cc1,-8.5%,?,11.2µM*,?,?
CCCN(CCC)CCNC(=O)Cn1ncc2c([nH]c3ccc(C)cc32)c1=O,nt,nt,nt,0.4%,nt
CC(C)(C)NC(=S)NNC(=O)c1ccc2ncccc2c1,0.7%,?,14.1µM*,?,0.501µM*
Cc1ccc(/C(O)=C2/C(=O)C(=O)N(Cc3ccco3)C2c2cccs2)cc1 (stereo unspecified),-4.2%,-4.1%,11.2%,23.9µM*,-2.5%
COc1ccc2cc(-c3cccnc3)ncc2c1,nt,2.24µM*,nt,3.79µM*,?
O=C(O)c1ccc2c3c(cccc13)C(=O)N(c1ccccc1)C2=O,-1.7%,-3.5%,-0.1%,3.0%,-0.6%
O=C(Nc1ncccc1O)c1cc2ccccc2o1,nt,3.16µM*,nt,3.38µM*,0.631µM*
Cc1occc1C(=O)Nc1sc2c(c1C(N)=O)CCCCC2,-0.6%,?,?,2.69µM*,?
COc1cc2c(cc1OC)/C(=C/c1ccc(Cl)cc1)C(=O)OC2,2.1%,-4.6%,-17.1%,3.7%,-4.7%
Cc1ccc(Nc2nc3ccc(C)cc3nc2-n2nc(C)cc2C)c(C)c1,nt,nt,13.0%,-2.0%,nt
COc1ccc(Cc2nc3ccc(C(=O)NCCCN4CCN(C)CC4)cc3o2)cc1,nt,nt,nt,-0.1%,nt
CCOC(=O)N1CCc2c(sc(NCc3sccc3C)c2C(=O)Nc2ccc(OC)cc2OC)C1,nt,nt,nt,10.7µM*,nt
O=C(NCc1cccc(Cl)c1)c1cnc(N2CCCCC2)c2ccccc12,nt,nt,nt,-4.9%,nt
SMILES,Luc counter,NPC1 prom act,SMN2 splice up,FLuc counter,Rab9 prom act
CC(=O)Nc1sc(N/N=C/c2ccc(O)cc2)nc1-c1ccc(C)cc1,nt,1.3%,nt,2.39µM*,9.8%
COc1cc(/C=C2/SC(=S)N(C)C2=O)ccc1OC(=O)c1ccco1,-4.3%,12.5%,13.0%,-15.3%,-11.2%
CC(=O)C(C)Oc1ccc2c3c(c(=O)oc2c1)CCCC3 (stereo unspecified),2.7%,22.1%,-3.9%,15.1µM*,24.2%
C(=N\n1cnnc1)/c1ccc(N2CCOCC2)cc1,11.3%,0.8%,1.7%,?,7.0%
COc1cccc(/C=N/NC(=O)CSc2nnc(C)n2-c2ccccc2)c1O,-3.6%,-8.9%,-24.8%,16.9µM*,-2.6%
COc1ccc2nc(NC(=O)/C=C/c3ccc4c(c3)OCO4)sc2c1,2.7%,-1.9%,-21.9%,0.8%,-0.2%
O=C1c2ccccc2C(=O)C1(CO)c1ccccc1,-11.8%,26.1%,166.2%,15.1µM*,?
Cn1cnnc1SCC(=O)Nc1ccccc1,0.1%,-0.4%,12.8%,-1.7%,2.2%
COc1ccc(-c2noc(-c3ccccc3C(=O)NCC3CCCO3)n2)cc1 (stereo unspecified),nt,1.4%,nt,9.53µM*,-1.4%
O=C(O)Cc1sc(Nc2ccc(C(=O)O)cc2)nc1-c1ccccc1,nt,nt,13.4%,?,nt
COc1ccc(-n2cc(CNCCc3ncc(C)[nH]3)c(-c3ccccc3Cl)n2)cc1,-4.8%,-3.8%,nt,2.5%,-4.1%
CCc1cc(C(=O)Cc2nc3ccccc3s2)c(O)cc1OCC(=O)O,nt,1.5%,nt,21.3µM*,12.0%
Cc1ccc(Nc2nc(CSc3nnc(-c4ccncc4)n3C)cs2)cc1,nt,3.16µM*,nt,0.601µM*,1.26µM*
C/C(=N\OC(=O)c1ccc(Cl)cc1)c1sc(-c2ccccc2)nc1C,-2.2%,3.98µM*,?,3.9%,3.98µM*
CCS(=O)(=O)C1=NN2C(=N)/C(=C\c3ccc(OC(=O)c4ccco4)c(OC)c3)C(=O)N=C2S1,nt,-0.4%,nt,?,-1.9%
COc1ccc(-n2nc(C(=O)NCC(=O)N3CCC(C(N)=O)CC3)c3ccccc3c2=O)cc1,nt,8.6%,nt,10.7µM*,8.0%
Cc1cccc(NN=C2c3ccccc3-c3ccccc32)c1,4.3%,17.7%,-4.7%,?,3.4%
Cc1ccc(NC(=O)Cn2cnc3sc(C(=O)O)c(C)c3c2=O)cc1Cl,nt,nt,0.9%,-18.3%,nt
Cc1cccc(-c2cc3nc(C)cc(N4CC(C)CC(C)C4)n3n2)c1 (stereo unspecified),-0.2%,1.6%,-3.6%,-6.6%,-5.0%
CC(=O)c1ccc(N2Cc3ccccc3C2=NC(=O)c2cccs2)cc1,-4.2%,?,14.1µM*,?,?
COc1ccc(NC(=O)/C(C#N)=C/c2ccc[nH]2)c(OC)c1,nt,3.16µM*,nt,-1.6%,?
CN(C)c1ccc(C(=O)c2ccc(N(C)C)c3ccccc23)cc1,-2.6%,-7.0%,?,15.1µM*,-18.6%
O=C(/C=C/c1ccc(OCCCF)cc1)N1CCOCC1,nt,?,nt,23.9µM*,?
Cc1ccc(NC(=S)NC(=O)Cc2ccccc2)c(O)c1,nt,22.2%,nt,15.1µM*,3.2%
